Holding throughout (test): DAPPL (digital affinity profiling via proximity ligation, sequencing); 10 mM Tris-HCl pH 7.5, 50 mM NaCl, 1 mM DTT, 4% glycerol, room temperature, 30 min; GST-TFs on glutathione beads, 16-mer random dsDNA library, 0.1% formaldehyde crosslink after washing; high values mean tight binding
Experiment [1] addresses T1, FEV (Homo sapiens, UniProt Q99581 1-238).
T1 sequence: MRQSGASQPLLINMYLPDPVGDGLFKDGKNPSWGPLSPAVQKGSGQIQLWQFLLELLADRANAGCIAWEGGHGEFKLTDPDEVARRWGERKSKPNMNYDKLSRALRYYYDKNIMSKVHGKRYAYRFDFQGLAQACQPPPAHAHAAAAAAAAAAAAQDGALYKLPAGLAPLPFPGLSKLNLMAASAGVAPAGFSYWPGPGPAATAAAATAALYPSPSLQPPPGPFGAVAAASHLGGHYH
As to conditions: protein: recombinant; tags: N-terminal GST; dsDNA, one strand shown. In short, it runs like this: (§1)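 In yeast, human transcription factors were expressed with a GST fusion, then pulled down on glutathione beads and given DNA barcodes. Pooled with a tag-only sample, they were exposed to 200 nmole of a 16-mer random double-stranded DNA library (Tris/NaCl/DTT/glycerol buffer, room temperature, 30 min), washed, crosslinked with 0.1% formaldehyde, proximity-ligated using BsaI/T4 ligase for 1 h at 37 °C, PCR-amplified and read on an Illumina NextSeq500. Each hexamer's frequency of reads for a factor, divided by the matching frequency for the tag-only sample, gives the binding signal.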

In experiment [2] the target is ETV5 (Homo sapiens, UniProt P41161 1-510). Particulars: protein: recombinant; tags: N-terminal GST; dsDNA, one strand shown. The procedure, abridged:
as §1

Experiment [3] addresses HSF1 (Homo sapiens, UniProt Q00613 1-529). Particulars: protein: recombinant; tags: N-terminal GST; chain copies: 3; dsDNA, one strand shown. In short, it runs like this: as §1
Experiment [4] deals with T2, SPIC (Homo sapiens, UniProt Q8N5J4 1-248).
T2 sequence: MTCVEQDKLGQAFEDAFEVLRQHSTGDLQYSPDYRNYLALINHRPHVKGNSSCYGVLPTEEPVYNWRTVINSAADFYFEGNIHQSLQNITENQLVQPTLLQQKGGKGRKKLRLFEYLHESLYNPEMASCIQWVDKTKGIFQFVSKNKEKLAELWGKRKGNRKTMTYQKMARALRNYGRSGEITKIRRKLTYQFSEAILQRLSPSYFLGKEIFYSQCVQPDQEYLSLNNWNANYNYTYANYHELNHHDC
Particulars: protein: recombinant; tags: N-terminal GST; dsDNA, one strand shown. The procedure, abridged: as §1

Experiment [5] has as its target ELF4 (Homo sapiens, UniProt Q99607 1-663). Particulars: protein: recombinant; tags: N-terminal GST; dsDNA, one strand shown. In short, it runs like this:
as §1

The target of experiment [6] is T3, ELK4 (Homo sapiens, UniProt P28324-2 1-405).
T3 sequence: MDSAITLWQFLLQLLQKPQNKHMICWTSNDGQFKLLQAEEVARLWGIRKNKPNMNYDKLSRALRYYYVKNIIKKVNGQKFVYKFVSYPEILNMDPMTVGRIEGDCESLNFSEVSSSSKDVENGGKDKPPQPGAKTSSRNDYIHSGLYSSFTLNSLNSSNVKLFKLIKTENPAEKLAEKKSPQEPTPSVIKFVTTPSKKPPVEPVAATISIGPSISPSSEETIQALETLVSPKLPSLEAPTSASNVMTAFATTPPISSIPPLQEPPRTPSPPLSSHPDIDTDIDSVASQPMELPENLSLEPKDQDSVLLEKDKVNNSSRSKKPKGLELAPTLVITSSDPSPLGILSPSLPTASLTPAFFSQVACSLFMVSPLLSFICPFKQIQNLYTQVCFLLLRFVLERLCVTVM
As to conditions: protein: recombinant; tags: N-terminal GST; dsDNA, one strand shown. In short, it runs like this:
as §1

The target of experiment [7] is T4, ETV2 (Homo sapiens, UniProt O00321 1-342).
T4 sequence: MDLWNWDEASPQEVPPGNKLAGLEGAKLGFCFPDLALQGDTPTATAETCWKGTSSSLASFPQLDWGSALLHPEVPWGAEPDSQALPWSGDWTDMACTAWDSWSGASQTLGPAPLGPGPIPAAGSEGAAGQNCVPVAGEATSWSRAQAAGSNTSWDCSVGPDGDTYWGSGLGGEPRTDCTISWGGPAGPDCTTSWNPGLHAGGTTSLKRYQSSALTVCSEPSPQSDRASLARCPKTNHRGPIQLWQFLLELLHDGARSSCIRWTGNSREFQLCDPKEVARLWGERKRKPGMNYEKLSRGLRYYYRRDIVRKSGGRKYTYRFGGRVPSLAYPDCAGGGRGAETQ
As to conditions: protein: recombinant; tags: N-terminal GST; dsDNA, one strand shown. In short, it runs like this: as §1

In experiment [8] the target is T5, ELF3 (Homo sapiens, UniProt P78545 1-371).
T5 sequence: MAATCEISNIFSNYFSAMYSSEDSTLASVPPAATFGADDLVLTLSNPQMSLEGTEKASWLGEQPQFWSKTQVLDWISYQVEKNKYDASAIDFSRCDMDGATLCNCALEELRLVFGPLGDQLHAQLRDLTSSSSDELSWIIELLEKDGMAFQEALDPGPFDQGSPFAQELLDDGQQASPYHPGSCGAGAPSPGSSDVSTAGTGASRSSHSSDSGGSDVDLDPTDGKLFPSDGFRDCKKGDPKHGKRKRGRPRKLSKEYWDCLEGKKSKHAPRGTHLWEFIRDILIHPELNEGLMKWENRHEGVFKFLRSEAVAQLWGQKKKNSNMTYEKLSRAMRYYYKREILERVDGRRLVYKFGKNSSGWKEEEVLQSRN
As to conditions: protein: recombinant; tags: N-terminal GST; dsDNA, one strand shown. In short, it runs like this: as §1

Experiment [9] concerns the target CRX (Homo sapiens, UniProt O43186 1-299). As to conditions: protein: recombinant; tags: N-terminal GST; dsDNA, one strand shown. The procedure, abridged:
as §1

In experiment [10] the target is ETV1 (Homo sapiens, UniProt P50549 1-477). As to conditions: protein: recombinant; tags: N-terminal GST; dsDNA, one strand shown. The procedure, abridged:
as §1

HSF1, sequence (Q00613 whole entry): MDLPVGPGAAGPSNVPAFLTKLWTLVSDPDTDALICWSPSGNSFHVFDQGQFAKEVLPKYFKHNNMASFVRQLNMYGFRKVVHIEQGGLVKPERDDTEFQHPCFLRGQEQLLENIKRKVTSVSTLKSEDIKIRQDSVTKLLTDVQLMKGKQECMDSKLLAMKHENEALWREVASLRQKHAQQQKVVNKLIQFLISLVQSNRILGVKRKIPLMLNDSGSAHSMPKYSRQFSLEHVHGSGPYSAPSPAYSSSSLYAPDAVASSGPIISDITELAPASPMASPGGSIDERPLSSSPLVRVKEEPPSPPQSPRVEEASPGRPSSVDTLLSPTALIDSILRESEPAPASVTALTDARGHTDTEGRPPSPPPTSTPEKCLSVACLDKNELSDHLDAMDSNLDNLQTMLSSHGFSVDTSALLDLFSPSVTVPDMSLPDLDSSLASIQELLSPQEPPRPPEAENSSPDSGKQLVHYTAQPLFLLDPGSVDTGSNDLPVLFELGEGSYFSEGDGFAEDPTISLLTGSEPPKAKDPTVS
ETV1, sequence (P50549 whole entry): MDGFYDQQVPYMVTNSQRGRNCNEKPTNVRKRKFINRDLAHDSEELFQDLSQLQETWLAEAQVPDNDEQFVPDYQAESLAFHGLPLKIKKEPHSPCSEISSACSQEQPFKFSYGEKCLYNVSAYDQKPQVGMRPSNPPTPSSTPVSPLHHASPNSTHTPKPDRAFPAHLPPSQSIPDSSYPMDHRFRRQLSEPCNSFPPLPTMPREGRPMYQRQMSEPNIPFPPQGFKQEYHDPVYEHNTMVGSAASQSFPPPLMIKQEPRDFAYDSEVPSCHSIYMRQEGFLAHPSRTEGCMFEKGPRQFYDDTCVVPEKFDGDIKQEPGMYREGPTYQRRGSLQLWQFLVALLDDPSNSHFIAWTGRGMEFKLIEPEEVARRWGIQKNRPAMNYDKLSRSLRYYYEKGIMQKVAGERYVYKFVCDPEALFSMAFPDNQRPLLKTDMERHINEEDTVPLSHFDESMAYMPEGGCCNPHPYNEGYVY
ELF4, sequence (Q99607 whole entry): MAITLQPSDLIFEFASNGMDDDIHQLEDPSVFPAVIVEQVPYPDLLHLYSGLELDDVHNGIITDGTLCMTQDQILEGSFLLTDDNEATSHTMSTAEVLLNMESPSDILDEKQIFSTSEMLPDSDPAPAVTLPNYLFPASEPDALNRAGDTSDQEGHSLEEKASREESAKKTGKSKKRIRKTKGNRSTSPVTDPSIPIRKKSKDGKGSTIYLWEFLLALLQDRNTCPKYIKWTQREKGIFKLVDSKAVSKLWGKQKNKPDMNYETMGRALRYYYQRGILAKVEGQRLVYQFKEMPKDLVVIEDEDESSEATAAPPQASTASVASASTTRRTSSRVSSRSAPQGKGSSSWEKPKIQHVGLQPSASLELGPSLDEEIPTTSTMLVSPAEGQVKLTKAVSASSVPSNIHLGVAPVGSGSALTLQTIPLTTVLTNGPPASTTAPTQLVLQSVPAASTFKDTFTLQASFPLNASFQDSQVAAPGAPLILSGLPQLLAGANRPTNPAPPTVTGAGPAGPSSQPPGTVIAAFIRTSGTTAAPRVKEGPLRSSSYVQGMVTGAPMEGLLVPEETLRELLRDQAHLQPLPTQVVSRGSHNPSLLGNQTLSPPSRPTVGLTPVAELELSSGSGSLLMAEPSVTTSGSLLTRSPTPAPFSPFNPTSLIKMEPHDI
CRX, sequence (O43186 whole entry): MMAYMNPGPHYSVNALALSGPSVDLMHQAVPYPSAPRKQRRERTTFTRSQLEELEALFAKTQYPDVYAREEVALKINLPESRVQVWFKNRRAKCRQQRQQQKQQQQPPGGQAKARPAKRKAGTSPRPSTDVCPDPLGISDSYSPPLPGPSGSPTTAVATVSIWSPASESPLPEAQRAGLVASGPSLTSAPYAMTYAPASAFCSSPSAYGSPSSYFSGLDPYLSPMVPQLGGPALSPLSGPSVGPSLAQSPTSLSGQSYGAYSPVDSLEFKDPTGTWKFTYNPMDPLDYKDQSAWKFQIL
ETV5, sequence (P41161 whole entry): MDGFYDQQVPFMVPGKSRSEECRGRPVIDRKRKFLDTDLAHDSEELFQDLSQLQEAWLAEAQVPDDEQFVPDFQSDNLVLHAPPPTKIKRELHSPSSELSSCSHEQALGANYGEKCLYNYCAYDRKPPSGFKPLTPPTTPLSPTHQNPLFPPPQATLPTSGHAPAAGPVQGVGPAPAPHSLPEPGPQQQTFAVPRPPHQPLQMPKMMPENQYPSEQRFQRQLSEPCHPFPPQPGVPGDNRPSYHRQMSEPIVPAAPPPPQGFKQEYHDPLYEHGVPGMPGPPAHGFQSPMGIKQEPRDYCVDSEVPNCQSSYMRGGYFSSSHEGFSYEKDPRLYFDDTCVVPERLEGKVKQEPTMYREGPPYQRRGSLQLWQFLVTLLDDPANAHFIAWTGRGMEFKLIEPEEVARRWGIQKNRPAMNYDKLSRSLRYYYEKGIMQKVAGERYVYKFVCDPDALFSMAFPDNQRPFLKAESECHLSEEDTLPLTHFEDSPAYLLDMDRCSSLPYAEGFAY

As to TCACGA, the binding signal in experiment [1] is 1.05 fold enrichment (6-mer frequency, TF over GST control); in experiment [2] it was 1.09 fold enrichment (6-mer frequency, TF over GST control); in experiment [3], 1.37 fold enrichment (6-mer frequency, TF over GST control); in [4], 1.1 fold enrichment (6-mer frequency, TF over GST control); in experiment [5] it was 1.27 fold enrichment (6-mer frequency, TF over GST control); in experiment [6] it was 1.19 fold enrichment (6-mer frequency, TF over GST control). Besides, the binding signal in experiment [7] is 1.12 fold enrichment (6-mer frequency, TF over GST control); in [8], 1.17 fold enrichment (6-mer frequency, TF over GST control); in [9], 1.1 fold enrichment (6-mer frequency, TF over GST control); in experiment [10] it was 1.13 fold enrichment (6-mer frequency, TF over GST control).

For CCGACC, the binding signal in [1] was 1.71 fold enrichment (6-mer frequency, TF over GST control); in [2], 1.5 fold enrichment (6-mer frequency, TF over GST control); in experiment [3] it was 1.14 fold enrichment (6-mer frequency, TF over GST control); in experiment [4], 1.45 fold enrichment (6-mer frequency, TF over GST control); in experiment [5], 1.54 fold enrichment (6-mer frequency, TF over GST control); in experiment [6] it was 1.61 fold enrichment (6-mer frequency, TF over GST control). Also, the binding signal was 1.46 fold enrichment (6-mer frequency, TF over GST control) in experiment [7]; 1.63 fold enrichment (6-mer frequency, TF over GST control) in experiment [8]; 1.13 fold enrichment (6-mer frequency, TF over GST control) in [9]; 1.53 fold enrichment (6-mer frequency, TF over GST control) in experiment [10].

As for AACTAA, the binding signal is 1.35 fold enrichment (6-mer frequency, TF over GST control) in experiment [1]; 1.39 fold enrichment (6-mer frequency, TF over GST control) in experiment [2]; 1.44 fold enrichment (6-mer frequency, TF over GST control) in experiment [3]; 1.3 fold enrichment (6-mer frequency, TF over GST control) in experiment [4]; 1.45 fold enrichment (6-mer frequency, TF over GST control) in [5]; 1.3 fold enrichment (6-mer frequency, TF over GST control) in experiment [6]. In addition, the binding signal in experiment [7] was 1.24 fold enrichment (6-mer frequency, TF over GST control); in [8], 1.3 fold enrichment (6-mer frequency, TF over GST control); in experiment [9] it was 1.84 fold enrichment (6-mer frequency, TF over GST control); in experiment [10] it was 1.39 fold enrichment (6-mer frequency, TF over GST control).

Consider AGCTTC, for which the binding signal in experiment [1] is 1.84 fold enrichment (6-mer frequency, TF over GST control); in experiment [2], 1.85 fold enrichment (6-mer frequency, TF over GST control); in experiment [3], 1.93 fold enrichment (6-mer frequency, TF over GST control); in experiment [4], 1.75 fold enrichment (6-mer frequency, TF over GST control); in experiment [5], 1.67 fold enrichment (6-mer frequency, TF over GST control); in experiment [6], 1.64 fold enrichment (6-mer frequency, TF over GST control). Also, the binding signal is 1.74 fold enrichment (6-mer frequency, TF over GST control) in [7]; 1.58 fold enrichment (6-mer frequency, TF over GST control) in [8]; 1.62 fold enrichment (6-mer frequency, TF over GST control) in experiment [9]; 1.62 fold enrichment (6-mer frequency, TF over GST control) in experiment [10].

Take CGTAAT: the binding signal was 1.19 fold enrichment (6-mer frequency, TF over GST control) in [1]; 1.21 fold enrichment (6-mer frequency, TF over GST control) in [2]; 1.5 fold enrichment (6-mer frequency, TF over GST control) in experiment [3]; 1.14 fold enrichment (6-mer frequency, TF over GST control) in experiment [4]; 1.22 fold enrichment (6-mer frequency, TF over GST control) in experiment [5]; 1.17 fold enrichment (6-mer frequency, TF over GST control) in experiment [6]. Further, the binding signal in [7] was 1.17 fold enrichment (6-mer frequency, TF over GST control); in experiment [8], 1.29 fold enrichment (6-mer frequency, TF over GST control); in experiment [9], 1.94 fold enrichment (6-mer frequency, TF over GST control); in experiment [10], 1.24 fold enrichment (6-mer frequency, TF over GST control).

Take CACGTT: the binding signal in experiment [1] is 1.26 fold enrichment (6-mer frequency, TF over GST control); in experiment [2], 1.3 fold enrichment (6-mer frequency, TF over GST control); in experiment [3] it was 1.11 fold enrichment (6-mer frequency, TF over GST control); in experiment [4], 1.33 fold enrichment (6-mer frequency, TF over GST control); in [5] it was 1.31 fold enrichment (6-mer frequency, TF over GST control); in [6], 1.29 fold enrichment (6-mer frequency, TF over GST control). In addition, the binding signal in experiment [7] is 1.36 fold enrichment (6-mer frequency, TF over GST control); in [8], 1 fold enrichment (6-mer frequency, TF over GST control); in experiment [9] it was 1.08 fold enrichment (6-mer frequency, TF over GST control); in experiment [10], 1.21 fold enrichment (6-mer frequency, TF over GST control).

As for ATAATC, the binding signal was 1.1 fold enrichment (6-mer frequency, TF over GST control) in experiment [1]; 1.17 fold enrichment (6-mer frequency, TF over GST control) in [2]; 2.86 fold enrichment (6-mer frequency, TF over GST control) in [3]; 1.16 fold enrichment (6-mer frequency, TF over GST control) in [4]; 1.13 fold enrichment (6-mer frequency, TF over GST control) in experiment [5]; 1.13 fold enrichment (6-mer frequency, TF over GST control) in [6]. Besides, the binding signal was 1.21 fold enrichment (6-mer frequency, TF over GST control) in experiment [7]; 1.15 fold enrichment (6-mer frequency, TF over GST control) in experiment [8]; 4.71 fold enrichment (6-mer frequency, TF over GST control) in [9]; 1.12 fold enrichment (6-mer frequency, TF over GST control) in experiment [10].

As to ATGCTC, the binding signal in [1] was 1.39 fold enrichment (6-mer frequency, TF over GST control); in [2], 1.41 fold enrichment (6-mer frequency, TF over GST control); in [3], 1.43 fold enrichment (6-mer frequency, TF over GST control); in [4], 1.47 fold enrichment (6-mer frequency, TF over GST control); in [5] it was 1.46 fold enrichment (6-mer frequency, TF over GST control); in experiment [6] it was 1.32 fold enrichment (6-mer frequency, TF over GST control). Also, the binding signal in [7] was 1.37 fold enrichment (6-mer frequency, TF over GST control); in experiment [8], 1.47 fold enrichment (6-mer frequency, TF over GST control); in experiment [9], 1.38 fold enrichment (6-mer frequency, TF over GST control); in experiment [10], 1.42 fold enrichment (6-mer frequency, TF over GST control).
